A1 inh: inhibitors of the anti-apoptotic protein A1, read as caspase activation; actives 0.066% (n = 330,000); AID 2462; MEF A1-2A-BIM cells, Caspase-Glo 3/7 luminescence, 3 h; percent of clofoctol response, vehicle zero; caspase activation, % (concentration not given with the values);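 active means over half of replicate activation scores above 10%, or exactly half above 10 with the replicate mean above 10; inconclusive means replicate mean below 10 yet half the replicates above 10; inactive means over half of replicates below 10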
NPR1 activator: GC-A (human) enzyme activation. actives 0.14% (n = 370,000). HEK293 GC-A cells, cGMP TR-FRET, EC30 ANP; 0% at EC30 ANP, 100% saturating ANP. P16066. activation, % at 10 µM; in the data active means activation above about 40%
HSV augment: increases HSV replication in cells; maximum fold increase; HSV replication augmentation in cells, fold increase; actives 0.005% (n = 220,000); in the data active means maximum fold increase above about 1.5; inconclusive means no clear call, values can overlap the other calls; tested in PC3 cells
Efflux pump mplx: blocks antifungal efflux pumps in multiplex yeast assay. inhibition, % at 10 µM. actives 0.44% (n = 330,000). S. cerevisiae Candida pump triplex, Nile Red efflux. AID 485275;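 active means plate passing quality check with inhibition over a set limit, or well fluorescence over plate mean plus 4 SD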;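 further: Nile Red retained in pooled yeast measured as flow cytometry median fluorescence; higher means more Nile Red kept so more efflux inhibition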
NPR2 activator: GC-B (human) receptor activation. P20594. HEK293-GC-B cells, CNP EC30, cGMP TR-FRET; 0% at EC30 CNP, 100% saturating CNP. activation, % at 10 µM. actives 0.11% (n = 370,000). AID 1920062;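 active means activation at 10 µM reaching about 35% in either raw or pattern-adjusted values, limit read from the data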
TAG inh: inhibitors of triacylglycerol accumulation | H9c2 cells, Nile Red lipid (TAG) fluorescence; cells loaded with 200 µM oleic acid | inhibition, % at 12.5 µM | actives 0.66% (n = 230,000);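 active means pattern-corrected inhibition of lipid staining of at least 50% with the nuclear-stain viability signal not falling by more than 50%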
Yeast cmpd fluor: compound fluorescence in yeast efflux pump counter-screen; shares compounds with Efflux pump mplx; S. cerevisiae AD/pABC3, flow cytometry; fluorescence ratio to DMSO, % at 10 µM; actives 4% (n = 1,700); AID 588517;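 active means fluorescence ratio to DMSO above its plate's cutoff, the plate mean ratio plus 5 SD, cut at about 210% in these data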;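 further: unstained yeast with no Nile Red so the signal is compound autofluorescence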
Mdr1 pump inh: inhibitors of Candida albicans Mdr1 efflux pump | S. cerevisiae AD/CaMDR1, Nile Red efflux, flow cytometry | shares compounds with Efflux pump mplx | actives 1% (n = 1,700) | inhibition, % at 10 µM; in the data active means inhibition above about 26%;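 further: higher means more Nile Red retained so more efflux inhibition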
Cdr2 pump inh: Candida Cdr2 efflux pump inhibition | shares compounds with Efflux pump mplx | S. cerevisiae AD/CaCDR2, Nile Red retention, flow cytometry | Nile Red retention ratio vs DMSO, % at 10 µM | actives 4% (n = 1,700) | AID 588520; in the data active means Nile Red retention ratio vs DMSO above about 190%;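 further: higher ratio means more blocking of Cdr2 efflux of the dye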
Cdr1 pump inh: inhibitors of Candida albicans Cdr1 efflux pump; shares compounds with Efflux pump mplx; S. cerevisiae AD/CaCDR1, Nile Red efflux, flow cytometry; inhibition, % at 10 µM; actives 1% (n = 1,700); AID 588522;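 active means inhibition above the screen-wide mean plus twice its standard deviation, cut at about 32% in these data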
Of the large screens only hits and unclear results are named; the others gave an inactive call (follow-up assays come after a bar, where shown). A selection: hits, their analogues and other compounds. The true share with any hit is near 1%.

Cc1ccc(N=C2NC(=O)/C(=C\c3cccs3)S2)cc1C	Efflux pump mplx 6.8 (no result: TAG inh) | Yeast cmpd fluor inactive | Mdr1 pump inh inactive | Cdr2 pump inh inactive | Cdr1 pump inh inactive
COc1ccc(NC(=O)Cc2c(C)n(C(=O)c3ccc(Cl)cc3)c3ccc(OC)cc23)cc1	none
Cc1c(NC(=O)Nc2ccc(C(C)(C)C)cc2)c(=O)n(-c2ccccc2)n1C	none (no result: HSV augment, TAG inh)
CCOc1ccc(/C(O)=C2/C(=O)C(=O)N(CCN(C)C)C2c2ccccc2)cc1Cl (centres undefined)	Efflux pump mplx 8.9 | Yeast cmpd fluor inactive | Mdr1 pump inh inactive | Cdr2 pump inh inactive | Cdr1 pump inh inactive
COc1ccc(S(=O)(=O)N/N=C(/C)c2ccncc2)cc1	Efflux pump mplx 5.7 (no result: HSV augment) | Yeast cmpd fluor inactive | Mdr1 pump inh inactive | Cdr2 pump inh inactive | Cdr1 pump inh inactive
COc1ccc(C(CCN2CCCC(C)C2)c2c(OC)cc(OC)c3c(-c4ccccc4)cc(=O)oc23)cc1 (centres undefined)	none
CCN(C(=O)COC(=O)c1ccc(Sc2ncn[nH]2)c([N+](=O)[O-])c1)c1ccccc1	none (no result: A1 inh, HSV augment, Efflux pump mplx, TAG inh)
COC(=O)[C@H](Cc1ccccc1)NC(=O)[C@H]1C[C@@]2(N3CCCC3)c3ccccc3N(C(=O)OC(C)(C)C)[C@H]2N1C(=O)OC(C)(C)C	none (no result: A1 inh, HSV augment, Efflux pump mplx, TAG inh)
CCC1=C(OC(=O)N(CC)CC)N2C(=O)OC(=NCCc3c[nH]c4ccccc34)[C@]2(Cc2ccccc2)[C@H]2C1=CC[C@H]1C(=O)N(C)C(=O)[C@H]12	Efflux pump mplx 96 | Yeast cmpd fluor inactive | Mdr1 pump inh 39 | Cdr2 pump inh inactive | Cdr1 pump inh inactive
COc1ccc(NC(=O)CSc2nnc(Cc3cccn3C)n2-c2ccc(C)cc2)cc1OC	Efflux pump mplx 6.7 (no result: TAG inh) | Yeast cmpd fluor inactive | Mdr1 pump inh inactive | Cdr2 pump inh inactive | Cdr1 pump inh inactive
C[C@H](CO)N1C[C@H](C)[C@@H](CN(C)S(=O)(=O)c2cccs2)Oc2c(NC(=O)Nc3ccc4c(c3)OCO4)cccc2C1=O	none (no result: HSV augment) | Yeast cmpd fluor inactive | Mdr1 pump inh inactive | Cdr2 pump inh inactive | Cdr1 pump inh inactive
COc1cc(/C=C/C(=O)OCC(=O)NCC2CCCO2)ccc1OCC#N (centres undefined)	Efflux pump mplx 6.5 (no result: TAG inh) | Yeast cmpd fluor inactive | Mdr1 pump inh inactive | Cdr2 pump inh inactive | Cdr1 pump inh inactive
c1ccc(Cn2ccc3ccc(-c4ccc5ccn(Cc6ccc7ccccc7c6)c5c4)cc32)cc1	none (no result: A1 inh, HSV augment, Efflux pump mplx, TAG inh)
COc1cc2c(cc1NC(=O)CSc1nnc(Cc3cccs3)n1Cc1ccco1)oc1ccccc12	none (no result: TAG inh) | Yeast cmpd fluor inactive | Mdr1 pump inh inactive | Cdr2 pump inh inactive | Cdr1 pump inh inactive
CC(C)C(=O)N1CCC2(CC1)Oc1ccc(Cl)cc1C(=O)C21CC(c2ccc(Cl)cc2)=NO1 (centres undefined)	none | Yeast cmpd fluor inactive | Mdr1 pump inh inactive | Cdr2 pump inh inactive | Cdr1 pump inh inactive
COc1ccc(NC(=O)CSc2nnc(Cc3cccn3C)n2CCc2ccccc2)c(OC)c1	Efflux pump mplx 6.7 (no result: TAG inh) | Yeast cmpd fluor inactive | Mdr1 pump inh inactive | Cdr2 pump inh inactive | Cdr1 pump inh inactive
O=C1CCC[C@H]2C[C@H](NCc3ccc(Cl)c(C(F)(F)F)c3)CC[C@]23CCCN13	none (no result: A1 inh, HSV augment, Efflux pump mplx, TAG inh)
Cc1cc(Cl)ccc1NC(=O)CSc1nnc(Cc2cccs2)n1Cc1ccco1	none | Yeast cmpd fluor inactive | Mdr1 pump inh inactive | Cdr2 pump inh inactive | Cdr1 pump inh inactive
O=C(CN1C(=O)CCSc2ccccc21)Nc1ccc(F)cc1	none (no result: TAG inh) | Yeast cmpd fluor inactive | Mdr1 pump inh inactive | Cdr2 pump inh inactive | Cdr1 pump inh inactive
Cc1cc(C)n2c(SCC(=O)N(C)C3CCS(=O)(=O)C3)nnc2n1 (centres undefined)	Efflux pump mplx 0.6 | Yeast cmpd fluor inactive | Mdr1 pump inh inactive | Cdr2 pump inh inactive | Cdr1 pump inh inactive
CCC1=C(OC(=O)N(CC)CC)N2C(=O)OC(=NCCc3c[nH]c4ccccc34)[C@]2(Cc2ccccc2)[C@H]2C1=CC[C@H]1C(=O)N(c3ccccc3)C(=O)[C@H]12	none (no result: TAG inh)
O=C1c2cc(Cl)ccc2OC2(CCNCC2)C12CC(c1ccccc1)=NO2 (centres undefined)	none | Yeast cmpd fluor inactive | Mdr1 pump inh inactive | Cdr2 pump inh inactive | Cdr1 pump inh inactive
Cc1ccc(-n2nc(C)c(NC(=O)CCl)c2C)cc1	Efflux pump mplx 10 | Yeast cmpd fluor inactive | Mdr1 pump inh inactive | Cdr2 pump inh inactive | Cdr1 pump inh inactive
COc1ccc2c(c1)OC[C@H]1[C@H]2N2C(=O)c3cc(OC)c(OC)cc3NC(=O)[C@@]2(C)[C@H]1c1ccccc1	Efflux pump mplx 48 (no result: HSV augment) | Yeast cmpd fluor 539 | Mdr1 pump inh 79 | Cdr2 pump inh inactive | Cdr1 pump inh 34
O=C(NOCc1ccccc1)c1coc(-c2ccccc2)n1	Efflux pump mplx 1.4 (no result: A1 inh, HSV augment) | Yeast cmpd fluor inactive | Mdr1 pump inh inactive | Cdr2 pump inh inactive | Cdr1 pump inh inactive
Cc1ccccc1OCC(=O)Nc1nnc(-c2ccncc2)s1	none | Yeast cmpd fluor inactive | Mdr1 pump inh inactive | Cdr2 pump inh inactive | Cdr1 pump inh inactive
CC(=O)Nc1ccc(/C=C/c2nc3ccccc3o2)cc1	none (no result: HSV augment, TAG inh)
Cc1ccc(/C=C2\CCC3=C2OC(N)=C(C#N)C3c2ccc(C)cc2)cc1 (centres undefined)	HSV augment inconclusive, Efflux pump mplx 3.6 (no result: NPR1 activator, NPR2 activator) | Yeast cmpd fluor inactive | Mdr1 pump inh inactive | Cdr2 pump inh inactive | Cdr1 pump inh inactive
CC1(C)CC2(CCCN(C(=S)Nc3ccccc3)C2)CCO1 (centres undefined)	none
Cc1ccccc1OCC(=O)Nc1nnc(C2CCCCC2)s1	none | Yeast cmpd fluor inactive | Mdr1 pump inh inactive | Cdr2 pump inh inactive | Cdr1 pump inh inactive
O=C(Nc1nc(-c2ccc(Cl)s2)cs1)c1ccncc1	none (no result: NPR1 activator, NPR2 activator, TAG inh)
O=C(c1cc(COc2cccc(C(F)(F)F)c2)on1)N1CCC(c2ccncc2)CC1	Efflux pump mplx 0.5 (no result: HSV augment) | Yeast cmpd fluor inactive | Mdr1 pump inh inactive | Cdr2 pump inh 206 | Cdr1 pump inh inactive
COC(=O)[C@]12C[C@H](CC(=O)NCC34CC5CC(CC(C5)C3)C4)C(=O)N(Cc3cccc4ccccc34)C1=C[C@H](COCc1ccccc1)O[C@@H]2C	none (no result: A1 inh, HSV augment, Efflux pump mplx, TAG inh)
CCOC(=O)c1c(C)[nH]c(C)c1S(=O)(=O)NCc1ccccc1C	Efflux pump mplx 0.4 (no result: HSV augment, TAG inh) | Yeast cmpd fluor inactive | Mdr1 pump inh inactive | Cdr2 pump inh inactive | Cdr1 pump inh inactive
O=C(/C=C/c1cccs1)N1CCC2(CC1)Oc1ccc(F)cc1C(=O)C21CC(c2ccc(Cl)cc2)=NO1 (centres undefined)	none
O=C(NCc1cccs1)C1CCCN(S(=O)(=O)c2cccc3ccccc23)C1 (centres undefined)	none (no result: A1 inh, HSV augment, Efflux pump mplx, TAG inh)
O=C1C(NC(=O)N2c3ccccc3C=Cc3ccccc32)CCCCN1Cc1ccc(Cl)cc1 (centres undefined)	none (no result: A1 inh, HSV augment, Efflux pump mplx, TAG inh)
C=CCN1C(=O)[C@H](CC(=O)NCC23CC4CC(CC(C4)C2)C3)[C@@]2(C(=O)OC)CCCCC=C12	none (no result: A1 inh, HSV augment, Efflux pump mplx, TAG inh)
O=C1C(Cl)=C(Nc2ccc3cn[nH]c3c2)C(=O)c2ccccc21	Efflux pump mplx 0.7 (no result: TAG inh) | Yeast cmpd fluor inactive | Mdr1 pump inh inactive | Cdr2 pump inh inactive | Cdr1 pump inh inactive
C[C@@]12C(=O)Nc3ccc(F)cc3C(=O)N1[C@H]1c3cc(Cl)ccc3OC[C@@H]1[C@@H]2c1ccccc1	none (no result: HSV augment) | Yeast cmpd fluor inactive | Mdr1 pump inh inactive | Cdr2 pump inh inactive | Cdr1 pump inh inactive

Assay outcomes: PubChem BioAssay, several laboratories
